Data: PubChem BioAssay (NCATS)
Inconclusive results are not listed. Calls of active or inactive are those of the source. The call rests on the fitted dose curve.

experiment: A High-Content qHTS Against Drug Library for the Identification of Small Molecules that Inhibit DYT1 Early Onset Primary Dystonia-Associated Cell Pathology (AID 1645839); settings: HEK293 Flp-In EGFP-delE TorsinA, punctate imaging, 48 h; series mostly up to 46.1 µM; % pathology change, negative = correction: at the top concentration
Summary of the method: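 In this high-content image screen, delE TorsinA mislocalization in inducible Flp-In 293 cells is scored as %pathology, with cell count serving as the counterscreen. Compound exposure lasts 48 h under tetracycline induction in reduced-serum medium.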

Compound	% pathology change, negative = correction
CN(C)CCCOC1(Cc2ccccc2)CCCCCC1	-5.14% (inactive)
O=C(C1CCCCC1)N1CC(=O)N2CCCc3ccccc3C2C1 (stereo unspecified)	-15.8% (inactive)
CCCCOC(=O)CCCCCCCCC(=O)OCCCC	11.8% (inactive)
CC(=O)Nc1c(I)c(NC(C)=O)c(I)c(C(=O)O)c1I	8.58% (inactive)
CN(C)[C@@H]1C(=O)C(C(N)=O)=C(O)[C@@]2(O)C(=O)C3=C(O)c4c(O)cccc4C[C@H]3C[C@@H]12	14.7% (inactive)
CC1(C)S[C@@H]2[C@H](NC(=O)C(c3ccccc3)S(=O)(=O)O)C(=O)N2[C@H]1C(=O)O (stereo partly specified)	7.86% (inactive)
O=C(O)Cn1c(=O)n(Cc2ccc(Br)cc2F)c(=O)c2ccc(Cl)cc21	-3.22% (inactive)
CCCC(=O)c1cc(O)c(O)cc1O	-36.4% [at 91.7 µM] (inactive)
CC(C)(C)C1CCC(CC2=C(O)c3ccccc3C(=O)C2=O)CC1 (stereo unspecified)	2.93% (inactive)
O=P(O)(O)OCC(O)CO (stereo unspecified)	19.2% (inactive)
Cc1ccc(-c2ccccc2C#N)cc1	4.25% (inactive)
N=C(N)c1ccc(OCCCOc2ccc(C(=N)N)cc2)cc1	15.9% (inactive)
CC(=O)O[C@@H]1C(=O)O[C@@H]2[C@H]1OC(=O)[C@@H]2OC(C)=O	-25.2% (inactive)
CC(C)C[C@H](NC(=O)CNC(=O)[C@H](Cc1ccc(O)cc1)NC(=O)[C@H](CO)NC(=O)[C@H](Cc1c[nH]c2ccccc12)NC(=O)[C@H](Cc1cnc[nH]1)NC(=O)[C@@H]1CCC(=O)N1)C(=O)N[C@@H](CCCN=C(N)N)C(=O)N1CCC[C@H]1C(=O)NCC(N)=O (stereo in doubt)	1.63% (inactive)
Brc1ccccc1-c1ccccc1	-15.1% [at 91.7 µM] (inactive)
COC(=O)c1cc(Cl)c(NC(C)=O)cc1OC	-3.58% (inactive)
